Bioassay records from PubChem BioAssay.
CYP2C9 inh = blocks human cytochrome P450 2C9; P11712; CYP2C9 Supersomes, luciferin-H conversion, luminescence; inhibition, % at 5 µM; 20% of 96,000 active; AID 777;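 active = blocking of liver enzyme CYP2C9 beyond about 50% at 5 µM, limit read from the data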
CYP2C9 activ = activators of human CYP2C9; recombinant CYP2C9, luciferin-H conversion, luminescence; active compounds read high; factor 1 = untreated enzyme, 0 = blocked; activation factor at 5 µM; 1.4% of 96,000 active;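 active = activation factor of 2 or more for CYP2C9 at a 5 µM dose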;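 note: 0 = sulfaphenazole-blocked wells and 1 = vehicle-only wells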
sEH inh = inhibitors of human soluble epoxide hydrolase. recombinant human sEH enzymatic activity assay. inhibition, % at 2 µM. 0.34% of 91,000 active. AID 707; in the data active = inhibition above about 80%
Target sequence (P34913 whole entry, looked up): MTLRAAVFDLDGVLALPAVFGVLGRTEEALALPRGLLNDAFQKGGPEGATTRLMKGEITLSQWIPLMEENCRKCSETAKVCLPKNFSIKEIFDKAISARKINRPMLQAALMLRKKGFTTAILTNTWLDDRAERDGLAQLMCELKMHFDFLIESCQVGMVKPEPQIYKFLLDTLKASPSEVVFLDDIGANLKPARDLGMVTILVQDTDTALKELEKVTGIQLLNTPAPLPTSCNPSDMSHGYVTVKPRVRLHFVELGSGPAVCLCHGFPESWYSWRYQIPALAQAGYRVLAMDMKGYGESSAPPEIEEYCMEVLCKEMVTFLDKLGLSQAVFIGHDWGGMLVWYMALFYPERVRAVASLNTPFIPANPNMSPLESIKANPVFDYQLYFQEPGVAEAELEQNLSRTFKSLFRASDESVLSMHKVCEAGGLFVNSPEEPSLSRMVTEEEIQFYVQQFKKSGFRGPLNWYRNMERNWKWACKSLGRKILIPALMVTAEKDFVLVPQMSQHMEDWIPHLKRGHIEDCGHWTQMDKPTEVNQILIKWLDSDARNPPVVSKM
sEH activator = activators of human soluble epoxide hydrolase. P34913. AID 717. 0.04% of 91,000 active. purified human sEH enzymatic activity, activator screen. activation, % at 2 µM; in the data active = activation above about 37%
CYP2C19 inhib = inhibitors of human CYP2C19 | P33261 | CYP2C19 Supersomes, luciferin-H EGE luminescence, 30 min | inhibition, % at 5 µM | 21% of 96,000 active | AID 778;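 active = CYP2C19 inhibition above a set limit at 5 µM in the primary screen, cut at about 50% in these data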;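 note: plate controls were negative control wells for no effect and 2.5 mM tranylcypromine positive control for full effect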
CYP2C19 activ = increases human CYP2C19 enzyme activity; recombinant CYP2C19, luciferin-H EGE luminescence; active compounds read high; 0 = fully inhibited enzyme, 1 = untreated enzyme; activation factor at 5 µM; AID 1025; 96,000 tested, under 10 active;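 active = activation factor of at least 2 at 5 µM in the primary screen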;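 note: 0 = wells with 2.5 mM tranylcypromine and 1 = vehicle-only wells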
Active calls of the source: *; . = no result given. The list is not random: actives were taken first. Their share in the collection is about 27%.

SMILES	CYP2C9 inh	CYP2C9 activ	sEH inh	sEH activator	CYP2C19 inhib	CYP2C19 activ
Cc1ccc(-c2noc(CN(C(=O)CCCCCN3C(=O)c4ccccc4C3=O)C(C)C)n2)cc1	91*	0.1	-6	6	96*	0
O=C(NCc1n[nH]c(=S)n1-c1cccc(Cl)c1)c1ccc(S(=O)(=O)N2CCCC2)cc1	61*	0.4	16	-18	42	0.6
CCCCc1ccc(NC(=O)c2c(C)noc2C)cc1	17	0.8	-1	2	10	0.9
CCCCn1nc2cc(C(=O)NCc3ccc4c(c3)OCO4)ccc2c1OCC	66*	0.3	-7	4	59*	0.4
Oc1cccc(Nc2nc(NCC3CCCO3)c3ccccc3n2)c1 (stereo unspecified)	60*	0.4	-4	4	51*	0.5
CCc1cccc(CC)c1NC(=O)C1CC(=O)N(c2ccc3c(c2)OCCO3)C1 (stereo unspecified)	89*	0.1	0	2	74*	0.3
CN1CC=C2C(C#N)=C(N)C(C#N)(C#N)C(c3cccc(Cl)c3Cl)C2C1 (stereo unspecified)	91*	0.1	.	.	93*	0.1
O=C(NCc1cccs1)Nc1cccs1	6	0.9	.	.	19	0.8
O=C(COc1ccc(N2CC(C(=O)O)CC2=O)cc1)Nc1cccc(C(F)(F)F)c1 (stereo unspecified)	-20	1.2	1	2	-4	1
C=CCn1c(CNc2ccccc2)nnc1SCC(=O)N/N=C/c1ccccc1O	10	0.9	6	-4	-4	1
Cc1nn2c(-c3ccncc3)nnc2c2ccccc12	26	0.7	9	-9	85*	0.1
C=CCn1c(SCc2nc3c(c(=O)[nH]c(=O)n3CCCC)n2CCC)nnc1-c1ccccc1	84*	0.2	-20	20	44	0.6
COc1cccc(-n2ccnc2SCC(=O)Nc2cc(OC)ccc2OC)c1	-20	1.2	-10	10	89*	0.1
C=CCN1C(=O)/C(=C2/C(=O)N(CC(=O)O)c3ccccc32)S/C1=N/c1nccs1	13	0.9	2	1	-10	1.1
O=C(CSc1ncn[nH]1)OCN1C(=O)c2ccccc2C1=O	-19	1.2	-6	5	-10	1.1
COc1cc(NC(=O)c2ccco2)c(OC)cc1NC(=O)CCC(=O)Nc1cccc(C)c1C	35	0.7	9	-8	20	0.8
COc1ccc(NC(=O)CN(Cc2ccccc2)S(C)(=O)=O)c(OC)c1	29	0.7	8	-7	28	0.7
CCOc1ccc2nc(SCC(=O)c3ccc(Cl)s3)sc2c1	-77	1.8	19	-19	22	0.8
C=CCc1ccc(OCCOCCOc2ccccc2[N+](=O)[O-])c(OC)c1	77*	0.2	-17	16	85*	0.1
O=[N+]([O-])c1cccnc1N1CCC(c2cc(-c3cccc(C(F)(F)F)c3)n[nH]2)CC1	98*	0	-4	2	67*	0.3
C=CCSc1cc(C)nc2c(-c3ccc(Cl)cc3)c(C)nn12	15	0.8	4	-4	19	0.8
CC1CCCCC12NC(=O)N(CC(=O)NC(=O)NCc1ccco1)C2=O (stereo unspecified)	11	0.9	-22	20	-15	1.2
CCCn1nc(NC(=O)CC(C)C)c2cc3ccccc3nc21	28	0.7	9	-10	12	0.9
COc1ccc(Cl)cc1-c1n[nH]c(=S)n1C1CCCCC1	14	0.9	-4	0	80*	0.2
CNS(=O)(=O)c1ccc(NC(=O)c2nc3nc(C)cc(C(F)F)n3n2)cc1	-26	1.3	5	-5	3	1
SMILES	CYP2C9 inh	CYP2C9 activ	sEH inh	sEH activator	CYP2C19 inhib	CYP2C19 activ
CCOC(=O)c1ccc(S(=O)(=O)Nc2cc(C(C)(C)C)no2)cc1	83*	0.2	-9	7	16	0.8
O=C(Nc1ccncc1)C1CC1c1ccccc1 (stereo unspecified)	84*	0.2	4	-1	97*	0
CCCn1c(O)c2ccc(C(=O)N=NC(=O)c3cccnc3)cc2c1O	-18	1.2	-4	4	-23	1.2
Nc1nnc(CC(=O)NCc2ccccc2)s1	-4	1	-5	5	6	0.9
COC(=O)c1nn(-c2cccc(C(F)(F)F)c2)c(=O)cc1Sc1ccccn1	70*	0.3	-3	2	56*	0.4
O=C(NCC1COc2ccccc2O1)C1CCC(CNc2c(N3CCCCC3)c(=O)c2=O)CC1 (stereo unspecified)	44	0.6	77	-76	34	0.7
COc1cccc(NC(=O)c2ccc(NC(C)=O)cc2)c1	-34	1.3	6	-4	-4	1
CN(CC(=O)Nc1ccc(F)c(F)c1)S(=O)(=O)c1cccc2nsnc12	70*	0.3	-2	2	39	0.6
Cc1cc(C)n(CC(=O)O)n1	.	.	21	-19	.	.
Nc1nc(SCC(=O)NC2CCCCC2)[nH]c(=O)c1-c1ccccc1	13	0.9	34	-36	25	0.8
COc1ccc(OC)c(NC(=O)c2ccc(-n3cccn3)nc2)c1	-25	1.3	-7	10	3	1
O=C(O)CCC(NS(=O)(=O)c1ccc(-c2ccccc2)cc1)C(=O)O (stereo unspecified)	-13	1.1	2	0	-3	1
Cc1ccc(S(=O)(=O)NCCc2ccncc2)cc1	51*	0.5	6	-6	97*	0
Cn1c(N2CCCC2)nc2c1c(=O)n(Cc1cccc(F)c1)c(=O)n2C	81*	0.2	26	-26	2	1
Cc1ccc2c(CC(=O)OC3CCOC3=O)coc2c1 (stereo unspecified)	18	0.8	.	.	37	0.6
CS(=O)(=O)N(CCC(=O)O)Cc1ccccc1	-16	1.2	4	-4	-12	1.1
Clc1cc(Sc2ccc(Br)cc2)nnc1-c1ccccc1	68*	0.3	-8	14	54*	0.5
O=C(Nc1nnc(SCc2ccccc2)s1)c1cc2c(s1)CCCC2	38	0.6	23	-22	22	0.8
O=C(NNC(=S)NC(=O)c1cccnc1)c1ccc(Cl)cc1	63*	0.4	-3	1	2	1
Cc1cc(=O)n2[nH]c(=O)c(N=Nc3ccccc3)c2[nH]1	-10	1.1	4	-3	-3	1
Oc1ccccc1-c1nc(NCc2ccco2)c2ccccc2n1	-11	1.1	.	.	-16	1.2
O=C(CCCn1c(=S)[nH]c2cc3c(cc2c1=O)OCO3)N1CCN(c2ccccc2F)CC1	30	0.7	-1	2	5	1
O=C(O)CN1C(=O)C2(OCCCO2)c2ccccc21	1	1	-6	8	-5	1.1
COCCSc1ccccc1C(=O)N1CCN(Cc2ccc3c(c2)OCO3)CC1	19	0.8	15	-12	12	0.9
